Measured values published in PubChem BioAssay.

Test system: Human papillomavirus type 1a protein E7 (residues 44-93)
Experiment: HPV1a E7 fragment binders on microarrays, primary screen, biochemical, small-molecule microarray, residues 44-93, 635 nm fluorescence (AID 1108);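 further: E7 fragment applied at 1 µg/mL in TBST for 1 h at 4 C; score combines spot fluorescence with its signal to noise ratio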
Conditions: small-molecule microarray binding, fluorescence 635 nm; higher = more signal
Compound `CO[C@@H]1COC(=O)CC=C[C@@H](C)[C@@H]2C=C[C@@H](O)[C@@H](COC(=O)CC=C[C@H]1C)O2` has a composite z-score of -0.438. Work on `CO[C@@H]1COC(=O)[C@H](C)NC(=O)[C@@H](C)COC(=O)CCC[C@H]1C` yielded a composite z-score of 0.379. For `COC(=O)[C@@]1(Cc2ccc(OC)cc2)[C@H]2c3cc(C(=O)N4CCCC4)n(Cc4cc(F)c(F)c(F)c4)c3C[C@H]2CN1C(=O)c1ccccc1`, the composite z-score was 1.37. With `CC(C)=NOCc1cccc(-c2cc(-c3ccccc3)no2)c1` the composite z-score was 0.332. `CC(C)=NOCc1ccc(-c2cc(-c3ccccc3)no2)cc1` gave a composite z-score of -0.0501. In the case of `Cn1cccc1C(O)C1C=CC2C(=O)NC(=O)C2N1Nc1ccccn1` (stereo unspecified), the composite z-score is reported as -1.15.

Test system: not listed separately
Experiment: modulators of HCV replicon luciferase signal, primary screen, HCV replication inhibitor project, Huh7 cells, luciferase reporter (AID 1109);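 further: huh7 hepatoma cells harbouring a luciferase neomycin HCV replicon reporter; luciferase luminescence as measure of HCV replicon replication; test concentration not given here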
Conditions: 48 h, higher = more signal
With `CCN1C(=O)[C@H]2[C@H]3[C@H](O)[C@H](O)CC(=NOC[C@@H](C)[C@H](OCc4ccccc4)C(C)C)[C@@H]3CC[C@H]2C1=O` the z-score was -1.47. Compound `CCOC(=O)NN=C1C[C@@H](O)[C@@H](O)[C@@H]2[C@@H]3C(=O)N(C4CCCCC4)C(=O)[C@@H]3CC[C@@H]12` has a z-score of -0.336. For `CCc1cc2c(nc1CC)CCN(CCC(C)=NOC[C@@H](O)[C@H]1O[C@@H]3OC(C)(C)O[C@@H]3[C@H]1O)C2`, the z-score was -1.59. Compound `CC(C)NC(=O)[C@@H]1c2ccccc2C(=O)N(CC23CC4CC(CC(C4)C2)C3)[C@H]1c1ccc(CO)cc1` has a z-score of -1.67. Work on `CN1C(=O)C2C=CC(C(O)C(c3ccccc3)c3ccccc3)N(NC(=O)OC(C)(C)C)C2C1=O` (stereo unspecified) yielded a z-score of -0.527. For `CC(C)(C)OC(=O)CC[C@]1(C(N)=O)COC(c2ccc(OCCCO)cc2)=N1`, the z-score was -0.518. `C/C=C\[C@@H](NCc1ccccc1Br)[C@@H](O)Cc1ccccc1` gave a z-score of -3.08. Work on `CCOC(=O)C1=CC[C@H]2C(=O)N(CC)C(=O)[C@@H]12` yielded a z-score of -2.13. For `COC(=O)C1(C)C=C2C(=C(c3ccccc3)C(=O)C2C)CN1` (stereo unspecified), the z-score was -0.546. With `CO[C@@H]1COC(=O)CC=C[C@@H](C)[C@@H]2C=C[C@H](O)[C@@H](COC(=O)CCC[C@H]1C)O2` the z-score was -1.96. Compound `CCOC(=O)[C@H](Cc1ccccc1)NC(=O)CCC1CC(OC(=O)NCc2ccc3c(c2)OCO3)CC2(CCCC(COC(=O)NCC(c3ccccc3)c3ccccc3)O2)O1` (stereo partly specified) has a z-score of 0.529. Compound `CN1C(=O)C2C(C1=O)C1C=C(CCCO)C2C(c2ccc(CN3CCCC3)cc2)N1C` (stereo unspecified) has a z-score of -0.259. `[N-]=[N+]=NCc1ccccc1[C@@H]1OC(c2ccc(OCCCO)cc2)=N[C@]1(Cc1ccccc1)C(=O)N1CCOCC1` gave a z-score of -2.03. With `CO[C@@H]1COC(=O)CCC[C@@H](C)[C@H](OC)COC(=O)CCC[C@H]1C` the z-score was -1.38. For `C=COC[C@H]1CN2[C@@H](CC[C@@H](C)[C@@H]2c2ccc(Br)cc2)C(=O)O1`, the z-score was 0.924. With `CC(C)=CCCC(C)=CCON=C1[C@H]2CCn3c(=O)n(Cc4cc5c(cc4Cl)OCO5)c(=O)n3[C@H]2[C@H](O)[C@@H]2O[C@H]12` the z-score was -0.78. `C=CCOC(=O)[C@H]1[C@@H]2C(=O)O[C@@H](c3ccccc3)[C@@H](c3ccccc3)N2[C@@H](c2ccc(OCCOC(=O)[C@H]3C[C@H]4C(=O)N5CCC[C@H]5C(=O)N4[C@H]3c3cccc(OCCO)c3)cc2)[C@]12C(=O)Nc1ccc(I)cc12` gave a z-score of -0.38. For `COc1ccc(-c2ccc3c(n2)CCCN3CC(O)CN2CCCc3nc(C)c(C)cc32)cc1` (stereo unspecified), the z-score was -0.578. Work on `COC(=O)[C@@]1(Cc2ccccc2)[C@H]2c3cc(C(=O)N4CCCC4)n(Cc4ccccn4)c3C[C@H]2CN1C(=O)c1ccccc1` yielded a z-score of -1.24. Compound `CC(C)NC(=O)[C@@]1(C)c2ccccc2C(=O)N(Cc2cc(F)cc(C(F)(F)F)c2)[C@H]1c1ccc(CO)cc1` has a z-score of 0.0589. For `CO[C@H]1COC(=O)[C@H](C)COC(=O)CC=C[C@@H](C)[C@H](OC)COC(=O)CC=C[C@@H]1C`, the z-score was -0.265. With `CC(=O)OC[C@H]1O[C@H](CCON=C(C)CCC(=O)OC[C@H]2O[C@H](C#Cc3ccccc3)C=C[C@@H]2Oc2ccc(C)cc2)C=C[C@@H]1OC(C)=O` the z-score was -0.0572. With `CN(C)C(=O)[C@@]1(Cc2ccccc2)N=C(c2ccc(OCCCO)cc2)O[C@H]1c1ccccc1CN=[N+]=[N-]` the z-score was -2.14. `C=CCC(OC(C)=O)[C@@H]1[C@@H](N(Cc2cc3ccccc3o2)C(=O)Cc2ccc(F)cc2)c2cc(OCCCO)ccc2N1C(=O)Cc1ccc(OC)cc1` (stereo partly specified) gave a z-score of -1.14. Compound `COc1ccc(O[C@H]2C=C[C@@H](c3ccccc3)O[C@@H]2COC(=O)CCC(C)=NO[C@H](C)c2cn([C@@H]3COC[C@H]3O)nn2)cc1` has a z-score of -2.82. For `O=C(NN=C1C[C@@H](O)[C@@H](O)[C@@H]2[C@@H]3C(=O)N(c4cccc(Oc5ccccc5)c4)C(=O)[C@@H]3CC[C@H]12)OCc1ccccc1`, the z-score was -0.597. `C=CCOC(=O)[C@H]1[C@@H]2C(=O)O[C@@H](c3ccccc3)[C@@H](c3ccccc3)N2[C@@H](c2ccc(OCCOC(=O)[C@H]3C[C@H]4C(=O)N[C@@H](Cc5ccccc5)C(=O)N4[C@H]3c3ccc(O)cc3)cc2)[C@]12C(=O)Nc1ccccc12` gave a z-score of -1.32. In the case of `COCCCNC(=O)[C@@]1(Sc2ccc(C)cc2)CC(=O)N(Cc2ccccc2)[C@@H]1c1ccc(CO)cc1I`, the z-score is reported as -2.02. In the case of `CCCCCN1CC=CC23O[C@@H]4C=CCOC(=O)[C@@H]4[C@H]2C(=O)N(C(CO)C(C)C)[C@@H]3C1=O` (stereo partly specified), the z-score is reported as 0.245. Compound `CO[C@@H]1COC(=O)CC=C[C@@H](C)[C@@H]2C=C[C@@H](O)[C@@H](COC(=O)CC=C[C@H]1C)O2` has a z-score of 0.464. `CO[C@@H]1COC(=O)[C@H](C)NC(=O)[C@@H](C)COC(=O)CCC[C@H]1C` gave a z-score of -1.33. Work on `COC(=O)[C@@]1(Cc2ccc(OC)cc2)[C@H]2c3cc(C(=O)N4CCCC4)n(Cc4cc(F)c(F)c(F)c4)c3C[C@H]2CN1C(=O)c1ccccc1` yielded a z-score of 0.323. For `CC(C)=NOCc1cccc(-c2cc(-c3ccccc3)no2)c1`, the z-score was -0.149. Compound `CC(C)=NOCc1ccc(-c2cc(-c3ccccc3)no2)cc1` has a z-score of -0.115. Work on `Cn1cccc1C(O)C1C=CC2C(=O)NC(=O)C2N1Nc1ccccn1` (stereo unspecified) yielded a z-score of -0.803.
